Data reported in PubChem BioAssay AID1224921 (Broad Institute, 2016).
The whole screen tested about 1,400 compounds, of which about 350 (25%) were called active. Another 2% or so got no clear call; they are omitted. How the calls were made is not given here. Only a sample is shown. Results with a measured potency or affinity are listed apart.

Experiment: C. difficile growth inhibition, confirmation, 4-point retest (AID 1224921);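 further: plate controls were DMSO wells for no effect and levofloxacin 16 µg/mL wells for full effect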
Conditions: Clostridioides difficile clinical isolate growth, OD600, 24 h, active compounds read low; at 30 µM unless noted

Max activity, inactive:
COCC(=O)Nc1ccc2c(c1)OC[C@H](C)N(Cc1cncnc1)C[C@@H](C)[C@@H](OC)CN(C)C2=O -11.6%
O=C(Nc1cc(F)ccc1F)N[C@H]1CC[C@@H](CC(=O)N2CCc3ccccc3C2)O[C@H]1CO -5.46% [at 0.5 µM]
O=C(C[C@H]1C=C[C@@H](NC(=O)c2ccccn2)[C@H](CO)O1)NCc1cc(F)cc(F)c1 7.65%
CO[C@H]1CN(C)C(=O)c2cc(NC(=O)c3ccccc3)ccc2OC[C@H](C)N(CC2CC2)C[C@H]1C -5.21% [at 8 µM]
O=C(Nc1cc(F)ccc1F)N[C@@H]1CC[C@H](CC(=O)N2CCc3ccccc3C2)O[C@@H]1CO 29.6%
CCCC#Cc1ccc2c(c1)O[C@H](CN(C)Cc1cccnc1)[C@@H](C)CN([C@H](C)CO)S2(=O)=O 41%
CO[C@H]1CN(C)C(=O)c2cc(NC(C)=O)ccc2OC[C@H](C)N(Cc2nccs2)C[C@H]1C 16%
O=C1O[C@@H](c2ccccc2)[C@@H](c2ccccc2)N2[C@@H](c3ccc(O)cc3)[C@]3(C(=O)Nc4ccc(C#CC5=CCCCC5)cc43)[C@@H](C(=O)O)[C@H]12 28.7% [at 8 µM]
CCCNC(=O)N[C@@H]1C=C[C@@H](CC(=O)N2CCN(C)CC2)O[C@H]1CO -11.4%
Cc1noc(C)c1NC(=O)N[C@H]1CC[C@H](CC(=O)Nc2ccc(-c3ccccc3)cc2)O[C@H]1CO 16%
CCCC(=O)Nc1ccc2c(c1)C(=O)N(C)[C@H]1CC[C@@H](CC(=O)OC)O[C@@H]1CO2 -11% [at 0.5 µM]
Cc1ccc(-c2ccc3c(c2)O[C@@H](CN(C)Cc2cccnc2)[C@H](C)CN([C@H](C)CO)S3(=O)=O)cc1 16.8%
NC(=O)[C@H]1[C@@H]2C(=O)O[C@@H](c3ccccc3)[C@@H](c3ccccc3)N2[C@@H](c2ccc(O)cc2)[C@]12C(=O)Nc1ccc(C#CC3(O)CCCCCC3)cc12 32.1%
C[C@H]1CN([C@@H](C)CO)S(=O)(=O)c2ccc(C#CC3(O)CCCC3)cc2O[C@H]1CN(C)C(=O)Nc1ccc(F)cc1 15.4% [at 8 µM]
C[C@H](CO)N1C[C@H](C)[C@@H](CN(C)Cc2ccc(Cl)c(Cl)c2)Oc2ccc(NS(=O)(=O)c3ccccc3)cc2CC1=O 28.2%
CO[C@@H]1CN(C)C(=O)c2cc(NC(=O)c3ccc(Oc4ccccc4)cc3)ccc2OC[C@H](C)NC[C@H]1C -11.3% [at 0.5 µM]
CC(C)CC#Cc1ccc2c(c1)O[C@@H](CN(C)Cc1ccncc1)[C@@H](C)CN([C@H](C)CO)S2(=O)=O 7.2% [at 0.5 µM]
O=C(C[C@@H]1CC[C@@H](NC(=O)CCN2CCCCC2)[C@@H](CO)O1)Nc1nccs1 -8.84% [at 1.95 µM]
CCS(=O)(=O)Nc1ccc2c(c1)C(=O)N(C)C[C@H](OC)[C@@H](C)CN(C(C)=O)[C@H](C)CO2 8.06%
CO[C@@H]1CN(C)C(=O)c2cc(NC(=O)c3ccc(-c4ccccc4)cc3)ccc2OC[C@H](C)NC[C@H]1C 10.1% [at 1.95 µM]
CCc1cnc(N2[C@H](CO)[C@@H](c3ccc(C4=CCCCC4)cc3)[C@@H]2C#N)s1 36.5% [at 0.5 µM]
C[C@H]1CN([C@@H](C)CO)S(=O)(=O)c2ccc(/C=C/c3ccccc3)cc2O[C@H]1CN(C)C(=O)NC1CCCCC1 52.4%
COCC(=O)Nc1ccc2c(c1)OC[C@@H](C)N(Cc1ccccc1OC)C[C@@H](C)[C@H](OC)CN(C)C2=O -8.61% [at 7.5 µM]
CC(C)COC(=O)N(C)C[C@@H]1OCc2ccccc2-c2c(n(C)c3ccccc23)C(=O)N([C@@H](C)CO)C[C@@H]1C -18.1% [at 8 µM]
CCC(=O)Nc1ccc2c(c1)C(=O)N(C)C[C@@H](OC)[C@@H](C)CN(Cc1cncnc1)[C@@H](C)CO2 -7.99% [at 0.5 µM]
C[C@@H]1CN([C@@H](C)CO)C(=O)Cc2cc(NS(C)(=O)=O)ccc2O[C@@H]1CN(C)Cc1ccc(Oc2ccccc2)cc1 36.1% [at 35 µM]
C[C@H](CO)N1C[C@H](C)[C@@H](CN(C)Cc2ccncc2)Oc2cc(-c3ccccc3)ccc2S1(=O)=O 23.5%
C[C@@H]1CCCCO[C@H](CN(C)CC2CCCCC2)[C@H](C)CN([C@@H](C)CO)C(=O)c2cc(NC(=O)Nc3ccc(F)cc3)ccc2O1 11.6%
C[C@@H]1CCCCO[C@H](CN(C)CC2CCCCC2)[C@H](C)CN([C@@H](C)CO)C(=O)c2cc(NC(=O)Nc3ccccc3)ccc2O1 9.95%
CO[C@H]1O[C@H](CO)[C@@H](OC(=O)Nc2ccccc2)[C@H](OC(=O)Nc2ccc3c(c2)OCO3)[C@H]1OC(=O)Nc1ccc2c(c1)OCO2 -7.27% [at 1.95 µM]
Cc1ccccc1S(=O)(=O)NCC[C@H]1CC[C@H](NC(=O)Nc2cccc(Cl)c2)[C@@H](CO)O1 13.2%
CO[C@@H]1CN(C)C(=O)c2cc(NC(C)=O)ccc2OC[C@H](C)N(Cc2nccs2)C[C@@H]1C 24.6%
CC(C)NC(=O)N1[C@H](C#N)[C@@H](c2ccc(-c3ccc(F)cc3)cc2)[C@@H]1CO 21.4% [at 8 µM]
N#C[C@H]1[C@@H](c2ccc(-c3ccc(F)cc3)cc2)[C@H](CO)N1C(=O)Cc1ccccc1 29.3% [at 8 µM]
CC(C)C#Cc1ccc([C@@H]2[C@@H](CO)N(C(=O)c3cccc(F)c3)[C@H]2C#N)cc1 15.2%
N#C[C@@H]1[C@@H](c2ccc(C#Cc3ccc(F)cc3)cc2)[C@H](CO)N1C(=O)C1CCC1 35.7%
CO[C@H]1O[C@H](CO)[C@@H](OC(=O)c2ccc(Br)cc2)[C@H](OC(=O)c2cc3ccccc3[nH]2)[C@H]1OC(=O)c1cc2ccccc2[nH]1 39.8%
CC(C)CC#Cc1ccc2c(c1)O[C@H](CN(C)Cc1ccncc1)[C@H](C)CN([C@@H](C)CO)S2(=O)=O 25.7%
C[C@@H]1CN([C@@H](C)CO)S(=O)(=O)c2ccc(C#CC3(O)CCCC3)cc2O[C@@H]1CN(C)C(=O)Nc1cccc(F)c1 40.2%
CO[C@H]1CN(C)C(=O)c2cc(NS(=O)(=O)c3cn(C)cn3)ccc2OC[C@H](C)N(C)C[C@@H]1C -7.09% [at 0.5 µM]
COc1cccc(NC(=O)N[C@@H]2C=C[C@H](CC(=O)NCc3ccncn3)O[C@H]2CO)c1 11.5%
CC(C)NC(=O)N(C)C[C@H]1Oc2cc(C#Cc3cccc(F)c3)ccc2S(=O)(=O)N([C@H](C)CO)C[C@H]1C 32.6%
C[C@H](CO)N1C[C@H](C)[C@@H](CN(C)Cc2ccc(Cl)c(Cl)c2)Oc2ccc(NS(=O)(=O)c3cccs3)cc2CC1=O 37.8% [at 8 µM]
CO[C@@H]1CN(C)C(=O)c2ccc(NC(=O)NC(C)C)cc2OC[C@@H](C)N(C(=O)NC(C)C)C[C@H]1C -11.6% [at 2.1 µM]
CCCC(=O)Nc1ccc2c(c1)OC[C@H](C)N(CCc1ccccc1)C[C@@H](C)[C@H](OC)CN(C)C2=O 25.9%
O=C(Nc1ccc(Cl)cc1)N[C@@H]1CC[C@@H](CCn2cc(C3(O)CCCC3)nn2)O[C@@H]1CO 29.6%
C[C@@H]1CN([C@@H](C)CO)C(=O)c2ccccc2-c2ccccc2CO[C@H]1CN(C)CC1CC1 9.59%
CO[C@@H]1CN(C)C(=O)c2ccc(NC(=O)Nc3cccc(F)c3)cc2OC[C@@H](C)N(C(=O)C2CC2)C[C@H]1C -12.2% [at 8 µM]
C[C@@H]1CN([C@@H](C)CO)C(=O)c2cc(NC(=O)NC3CCCCC3)ccc2O[C@@H](C)CCCCO[C@@H]1CN(C)Cc1ccc(C(F)(F)F)cc1 24.6%
CC(C)CC#Cc1ccc2c(c1)O[C@H](CN(C)Cc1ccccn1)[C@@H](C)CN([C@@H](C)CO)S2(=O)=O 27.1%
CC(C)C#Cc1ccc2c(c1)O[C@H](CN(C)Cc1cccnc1)[C@@H](C)CN([C@H](C)CO)S2(=O)=O 44.6%
CCCC(=O)Nc1ccc2c(c1)C(=O)N(C)C[C@@H](OC)[C@@H](C)CN(C)[C@@H](C)CO2 -13% [at 8 µM]
Cc1ccc(S(=O)(=O)N(C)C[C@@H]2Oc3c(NC(=O)Nc4ccc(F)cc4)cccc3C(=O)N([C@H](C)CO)C[C@H]2C)cc1 -10.7% [at 1.95 µM]
C[C@@H]1CN([C@H](C)CO)C(=O)c2cccc(NC(=O)Nc3ccc(F)cc3)c2O[C@H]1CN(C)S(=O)(=O)c1ccc(F)cc1 -11.6% [at 7.5 µM]
C[C@H]1CN([C@@H](C)CO)C(=O)c2cccc(NC(=O)Nc3ccc(C(F)(F)F)cc3)c2O[C@@H]1CN(C)Cc1ccc2c(c1)OCO2 42%
C[C@@H]1CN([C@@H](C)CO)C(=O)c2cccc(NC(=O)Nc3ccc(C(F)(F)F)cc3)c2O[C@H]1CN(C)Cc1ccc2c(c1)OCO2 34.4% [at 8 µM]
C[C@@H]1CN([C@@H](C)CO)C(=O)c2cc(Br)cnc2O[C@H]1CN(C)C(=O)c1ccccc1 9.74%
